Source: PubChem BioAssay AID1851 (National Center for Advancing Translational Sciences (NCATS), 2009)
The whole screen tested about 16,000 compounds, of which about 2,600 (16%) were called active. Inconclusive results (about 20%) are left out. Calls come from the whole dose curve; as a rule, active = well fitted curve in the direction sought with a large enough effect; inconclusive = small, poorly fitted or top-dose-only effect, or effect the other way; inactive = no such curve, though single readings can be large or run the other way. Only a sample is shown.

Target: Cytochrome P450 2D6 (Homo sapiens) (UniProt P10635)
Sequence (P10635 whole entry, looked up): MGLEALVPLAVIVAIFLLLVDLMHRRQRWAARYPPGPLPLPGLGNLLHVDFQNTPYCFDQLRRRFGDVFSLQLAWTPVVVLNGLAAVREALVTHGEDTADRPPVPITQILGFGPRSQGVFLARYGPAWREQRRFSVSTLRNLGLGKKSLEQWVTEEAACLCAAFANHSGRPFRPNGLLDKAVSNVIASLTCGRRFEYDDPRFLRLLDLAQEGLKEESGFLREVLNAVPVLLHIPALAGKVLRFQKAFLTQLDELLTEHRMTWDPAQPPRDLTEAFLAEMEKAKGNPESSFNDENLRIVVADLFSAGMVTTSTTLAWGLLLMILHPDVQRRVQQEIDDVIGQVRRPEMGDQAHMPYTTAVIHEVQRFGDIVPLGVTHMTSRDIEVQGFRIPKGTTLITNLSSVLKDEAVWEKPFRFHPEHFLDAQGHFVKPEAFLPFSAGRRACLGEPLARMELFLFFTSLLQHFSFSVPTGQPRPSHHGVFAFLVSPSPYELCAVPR
Test: Cytochrome panel assay with activity outcomes
Settings: recombinant CYP, pro-luciferin dealkylation, luminescence, p450-cyp2d6; series mostly up to 57.1 µM; activity, negative = inhibition: at the top concentration
% is set by controls: 0 for no effect and ±100 for the full control effect.

activity, negative = inhibition, inactive:
CC1(C)S[C@@H]2[C@H](NC(=O)[C@@H](N)c3ccccc3)C(=O)N2[C@H]1C(=O)O[C@H]1OC(=O)c2ccccc21 0.075% [at 25.6 µM]
O=C1N=C(N2CCC(Cc3ccccc3)CC2)S/C1=C/c1cn[nH]c1-c1ccccc1 -18.3%
S=C(Nc1ccccc1)Nc1ccc(OCc2ccccc2)cc1 -25.1%
O=c1c(-c2ccc(O)cc2)coc2cc(O)cc(O)c12 6.84%
Cc1cnc(CNc2cc(-c3cccc(C#N)c3)ncn2)cn1 4.2%
O=C(c1cccc(C(F)(F)F)c1)N1CCC(O)(CS(=O)(=O)Cc2ccccc2)CC1 -13.5%
CCC/C=C(\CCC)C(NS(=O)(=O)c1cccc2cccnc12)c1ccc(C(=O)OC)cc1 (stereo not drawn) -12%
Cc1ccc(C(=O)ON=C2CCN(S(=O)(=O)c3ccccc3)CC2)cc1 -18%
COC(=O)CNC(=O)CCCCC(=O)NCC(=O)OC -4.75%
Cc1cnc(CNc2cc(-c3ccccc3Cl)ncn2)cn1 -20.6%
Cc1cnc(NC(=O)CCCc2nc3ccccc3s2)s1 -11%
COc1ccc(-n2nnnc2-c2cn(C)nc2C(F)(F)F)cc1 -7.4%
COc1ccc(CCNC(=O)Cn2cnc3c2c(=O)n(C)c(=O)n3C)cc1OC 2.41%
CO[C@H]1COC(=O)[C@H](C)COC(=O)[C@@H](Cc2ccccc2)NC(=O)C/C=C\[C@H]1C 3.3% [at 11.4 µM]
COc1ccc2c(=O)cc(-c3ccncc3)oc2c1OC 12.2% [at 11.4 µM]
O=C(O)C1C2C=CC(C2)C1C(=O)N1CCN(C/C=C/c2ccccc2)CC1 (stereo not drawn) -10.1%
Cc1ccc(-c2nc3c(=O)n(C)c4ccccc4c3o2)cc1 -0.939%
Cc1noc(C)c1C(=O)N1CCC2(CCN(Cc3ccncc3)CC2)CC1 -9.53%
O=C(O)C1C2C=CC3(CN(Cc4ccccn4)C(=O)C13)O2 (stereo not drawn) -2.08%
CCCc1nnc(NC(=O)c2cccs2)s1 6.2%
Cc1ccc(/C=C/C(=O)NC(=S)Nc2ccccc2C(=O)NC2CCCCC2)cc1 -17.6%
CCNc1ncc2nc(-c3cc(F)cc(F)c3)c(=O)n(Cc3cccs3)c2n1 1.18%
CCC/C=C(\CCC)C(NS(=O)(=O)c1ccc(C(F)(F)F)cc1)c1ccc(C(=O)OC)cc1 (stereo not drawn) 2.44%
CCN1CCN(c2nc3c(c(=O)[nH]c(=O)n3C)n2CCCSc2ncccn2)CC1 -7.52%
CC(=O)N1CCN(c2nc(C)nc3sc4c(c23)CCC(C)C4)CC1 (stereo not drawn) -13.3%
Cc1cc(=Nc2ccc3c(c2)c(N)cc(C)[n+]3C)nc(N)n1C 2.81% [at 11.4 µM]
CO[C@H]1COC(=O)C/C=C\[C@H](C)[C@@H](NS(=O)(=O)c2ccc(C)cc2)COC(=O)CCC[C@@H]1C 8.76% [at 11.4 µM]
Cc1cc(C2C(C#N)=C(N)OC3=C2C(=O)CC(C)(C)C3)c(C)s1 (stereo not drawn) 4.82%
CCCCNc1cc(=O)oc2ccccc12 -10.8%
Cc1nn(C(=O)c2ccco2)c(C)c1Sc1ccccc1 -15.5%
Cc1cc(Cl)ccc1Oc1ncnc2oc(-c3ccccc3)cc12 2.71%
O=C(O)c1sc2cc(C(F)(F)F)cnc2c1-c1ccccc1 4.15%
CCN(CC)C(=O)Cn1cc(/C=C(\C#N)C(=O)N2CCN(c3ccccc3)CC2)c2ccccc21 -15.9%
O=c1nc2ccccc2c(NS(=O)(=O)c2ccc(Cl)cc2)n1-c1ccccc1 10.2%
CC(C)(CO[C@H]1C[C@H]2CC[C@@]1(C)C2(C)C)[N+](=O)[O-] 11.9% [at 11.4 µM]
CC(=O)c1sc(N)c(C(=O)OC(C)C)c1C -2.55%
CNc1oc(-c2cccs2)nc1C#N -4.23%
CCN=C(N)CSS(=O)(=O)O -8.26% [at 11.4 µM]
COc1ccc(C(=O)N2CCC3(CCCN(C(=O)Nc4cccc(F)c4)C3)CC2)cc1 -16.4%
CCOc1ccc(-c2nnc3n2N=C(c2ccc(OC)cc2)CS3)cc1 3.29%
C[C@H](N)CCCC(C)(C)O 2.07% [at 25.6 µM]
COC(=O)COc1ccsc1C(=O)OC 16.8%
CCn1nc2cc(C(=O)NCC34CC5CC(CC(C5)C3)C4)ccc2c1OC 10.9%
N#CC1=C(N)OC2=C(C(=O)CCC2)C12CCC1(CC2)OCCO1 -8.51%
CCNc1ncc2nc(-c3ccc(Cl)cc3)c(=O)n(C[C@H]3CCCO3)c2n1 5.84%
Cc1ccc(NC(=S)c2nc3ccccc3s2)cc1 -15.2%
N#CC(C#N)=C(N)/C(C#N)=C/c1ccc(O)cc1 -1.02%
O=C(c1ccc2c(=O)n(CC3CCCO3)c(=S)[nH]c2c1)N1CCN(c2ccccc2)CC1 (stereo not drawn) -17.4%
C[C@@H]1C[C@H](C)CN(S(=O)(=O)c2cc(Cl)c(Oc3ccc([N+](=O)[O-])cc3Cl)c(Cl)c2)C1 2.46% [at 11.4 µM]
CN(C)C(=O)c1ccc(-c2cncnc2NCc2cccnc2)cc1 -19.7%

AC50, inactive:
CC(C)[C@H](CO)Nc1nc(Nc2cc(N)cc(Cl)c2)c2ncn(C(C)C)c2n1

AC50, active:
S=C(S)NCCCn1ccnc1 0.794 µM
CN(CCc1ccccn1)Cc1ccc(Cl)cc1Cl 0.355 µM
O=C(Nc1ccc(Cl)cc1)OCCn1nnnc1C(c1ccccc1Cl)N1CCOCC1 (stereo not drawn) 15.8 µM
O=C(c1cnccn1)N1CCC2(CCCN(C(c3ccccc3)c3ccccc3)C2)CC1 10 µM
Cc1ccc(C)c(NC(=O)C2CC3c4ccccc4C2c2ccccc23)c1 (stereo not drawn) 0.2 µM
Nc1c2c(=O)oc(-c3ccccc3)cc2nn1-c1ccccc1 5.01 µM
CC(C(=O)NCc1ccc2c(c1)OCO2)N1c2cccc3cccc(c23)S1(=O)=O (stereo not drawn) 10 µM
Clc1cc2c(c(CSC3=NCN(CC4CC4)CN3)c1)OCOC2 0.2 µM
CN(C)Cc1ccccc1-c1cc(NC2CC2)ncn1 0.0398 µM
CCN(CCCNC(=O)CC(C(=O)N1CCc2ccccc21)n1ccnc1)c1ccccc1 (stereo not drawn) 3.98 µM
c1ccc(SC(Sc2ccccc2)c2ccc3c(c2)OCO3)cc1 3.16 µM
CC1CCCN(C/C=C/c2ccccc2[N+](=O)[O-])C1 (stereo not drawn) 1 µM
